# Assay results as given in PubChem BioAssay AID1851 (National Center for Advancing Translational Sciences (NCATS), 2009).
# Out of some 16,000 compounds screened, about 5,100 (32%) were called active. Roughly 25% stayed inconclusive and do not appear here. This is one part of the list. A number with no mark means an inactive call. Calls come from the whole dose curve; as a rule, active = well fitted curve in the direction sought with a large enough effect; inconclusive = small, poorly fitted or top-dose-only effect, or effect the other way; inactive = no such curve, though single readings can be large or run the other way.
# Target: Cytochrome P450 3A4 (Homo sapiens) (UniProt P08684)
# Experiment: Cytochrome panel assay with activity outcomes
# Details: recombinant CYP, pro-luciferin dealkylation, luminescence, p450-cyp3a4; series mostly up to 57.1 µM; activity, negative = inhibition: at the top concentration
# % is set by controls: 0 for no effect and ±100 for the full control effect.
# Sequence of Cytochrome P450 3A4 (Homo sapiens) (P08684 whole entry, looked up): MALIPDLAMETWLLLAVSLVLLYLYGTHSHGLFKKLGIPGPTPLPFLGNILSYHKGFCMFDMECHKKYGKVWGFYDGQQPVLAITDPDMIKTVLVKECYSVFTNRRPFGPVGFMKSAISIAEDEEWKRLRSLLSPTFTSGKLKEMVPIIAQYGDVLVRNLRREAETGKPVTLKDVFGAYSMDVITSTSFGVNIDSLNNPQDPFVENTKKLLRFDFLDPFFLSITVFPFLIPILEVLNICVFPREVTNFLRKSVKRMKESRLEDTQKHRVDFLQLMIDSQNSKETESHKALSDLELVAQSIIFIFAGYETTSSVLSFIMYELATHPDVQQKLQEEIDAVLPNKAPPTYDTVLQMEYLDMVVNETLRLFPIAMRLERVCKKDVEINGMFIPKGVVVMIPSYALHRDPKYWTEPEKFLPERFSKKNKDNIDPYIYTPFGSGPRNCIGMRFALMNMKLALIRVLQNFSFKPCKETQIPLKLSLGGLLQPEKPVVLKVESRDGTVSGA
SMILES,AC50,"activity, negative = inhibition"
CCc1c(O)c2c(c(O)c1C(C)=O)C(=O)c1c(cc(O)c(C(=O)O)c1C(=O)O)C2=O,–,2.06% [at 11.4 µM]
COC(=O)c1sc2ncccc2c1OCc1c(Cl)cccc1Cl,–,-24.4% [at 11.4 µM]
Cc1cccc(C(=O)NC2CCN(C(=O)N3CCOCC3)CC2)c1,–,-3.42%
CCC(=S)/C=C1\Sc2ccccc2N1CCCS(=O)(=O)O,–,19.1%
COc1ccc(CC(=O)NC(=S)Nc2ccc(S(=O)(=O)NC(C)(C)C)cc2)cc1,6.31 µM (active),–
COc1ccc(-n2c(=O)c(-c3cccc(C#N)c3)nc3cnc(N4CCNCC4)nc32)cc1,–,-26.2%
COc1ccc(-c2noc(N(C)CC(=O)Nc3cccc(C(F)(F)F)c3)n2)cc1,12.6 µM (active),–
Cc1cc(C)n(-c2cc(N3CCN(S(=O)(=O)c4ccc(C)c(C)c4)CC3)ccc2[N+](=O)[O-])n1,3.16 µM (active),–
C(=C\c1nnc(-c2cccs2)o1)/c1ccccc1,–,-17.5%
COc1cc(/C=C\c2ccc(OC)cc2OC)cc(OC)c1,15.8 µM (active),–
CN1CCN(S(=O)(=O)c2cc([N+](=O)[O-])ccc2N2CCCCCC2)CC1,0.794 µM (active),–
CN1CCN(CCCNC(=O)C2CCN(c3nnc(-n4cccc4)s3)CC2)CC1,–,-16%
Cc1ccc(-c2nn(C)c(=O)c3ccccc23)cc1CNC(=O)Cn1nc(-c2ccccc2)c2ccccc2c1=O,–,-27.5% [at 11.4 µM]
C=CC[C@@H]1C=C[C@@H](O/N=C\[C@@H](OC)[C@H](C)/C=C\CC(=O)OC)[C@@H](CO)O1,3.16 µM (active),–
Cc1ccc(-c2ccc(/C=N/NC(=S)Nc3ccccc3)o2)cc1[N+](=O)[O-],7.08 µM (active),–
C=Cc1c(C)c2cc3[nH]c(cc4nc(cc5nc(cc1[nH]2)C(C)=C5CCC(=O)O)C(CCC(=O)O)=C4C)c(C)c3C=C,–,-10.4%
Cc1nc2cnc(Nc3ccccc3)nc2n(Cc2cccs2)c1=O,7.94 µM (active),–
CC(C)OC(=O)c1nnn(-c2nonc2N)c1CSc1ccccn1,0.398 µM (active),–
COc1ccccc1CNc1ncnc2ccc(-c3ccccc3C#N)cc12,3.98 µM (active),–
CCOC(=O)c1c(C)n(C)c2ccc(OC(=O)c3ccco3)cc12,15.8 µM (active),–

SMILES,AC50,"activity, negative = inhibition"
COC(=O)[C@@]1(Cc2ccc(OC)cc2)[C@H]2c3cc(C(=O)N4CCCC4)n(Cc4ccc(C(F)(F)F)nc4)c3C[C@H]2CN1C(=O)c1ccccc1,3.16 µM (active),–
Cc1ccn2cc(CSc3ccccc3N)nc2c1,3.98 µM (active),–
c1ccc2sc(N3CCN(Cc4ccc5c(c4)OCO5)CC3)nc2c1,0.631 µM (active),–
CCc1c2c(nc3c(C(C)C)cccc13)-c1cccc(=O)n1C2,15.8 µM (active),–
c1ccc(-c2ccc(C3=Nn4c(Cn5nnc6ccccc65)nnc4SC3)cc2)cc1,–,-11.6% [at 2.29 µM]
c1ccc([C@@H]2CN3CCSC3=N2)cc1,inactive,–
CCOc1ccc(Cl)cc1CNCCNCCO,–,9.89%
O=C(NCCc1ccc(Cl)cc1)Nc1cccc(Cl)c1,14.1 µM (active),–
Clc1ccc(CSC2=NCCN2)cc1Cl,–,-8.56% [at 11.4 µM]
CN(C)CC(O)COc1cccc(OCC(O)CN(C)C)c1 (centres undefined),–,-0.983%
Cc1cccc(C(=O)NC(=S)N2CCN(C)CC2)c1,–,-11.2%
CCn1c2ccccc2c2cc(N=C3SC(CC(=O)Nc4ccccc4)C(=O)N3C)ccc21 (centres undefined),5.01 µM (active),–
COc1ccccc1-c1nc(NCc2cccnc2)c2ccccc2n1,10 µM (active),–
O=C1O[C@H](CN2CCOCC2)CN1/N=C\c1ccc([N+](=O)[O-])o1,–,-6.03% [at 25.6 µM]
Cc1cc(C)n(-c2nc(Nc3ccccc3C)nc(-n3nc(C)cc3C)n2)n1,7.94 µM (active),–
O=C(O)/C=C\C=C/c1ccc2c(c1)OCO2,–,-6.19% [at 11.4 µM]
O=C(NCc1n[nH]c(=S)n1-c1cccc(Cl)c1)c1ccc(S(=O)(=O)N2CCCC2)cc1,4.47 µM (active),–
CC(C)=C1C(=O)NN(c2ccc(F)c(Cl)c2)C1=O,–,-12.4% [at 11.4 µM]
CC[n+]1c(P(=O)([O-])c2ccccc2)[nH]c2ccccc21,–,-3.39% [at 2.29 µM]
CCN(CC)C[C@@H]1CCCCN1CC(=O)N1c2ccccc2C(=O)Nc2cccnc21,12.6 µM (active),–

SMILES,AC50,"activity, negative = inhibition"
O=c1oc2c(CN3CCOCC3)c(O)ccc2c2ccccc12,–,-4.65% [at 2.29 µM]
C[C@H](C(=O)O)c1cccc(Oc2ccccc2)c1,inactive,–
CCCC1(C)Nc2ccccc2-c2nc3ccccc3n21 (centres undefined),12.6 µM (active),–
CN1CCN(c2ncc3nc(-c4cccc(C#N)c4)c(=O)n(Cc4ccc(F)cc4)c3n2)CC1,20 µM (active),–
COc1ccc(NC(=O)CSc2nnc(Cc3cccn3C)n2CCc2ccccc2)c(OC)c1,2.24 µM (active),–
c1cncc(-c2nnc3n2C2(CCCCC2)Cc2ccccc2-3)c1,1 µM (active),–
CCc1ccc(N(C(=O)c2snc(C(N)=O)c2N)C(C(=O)NCCC(C)C)c2c[nH]c3ccccc23)cc1 (centres undefined),3.98 µM (active),–
Cc1cnc(CNc2ncnc3ccc(-c4ccc5c(c4)OCO5)cc23)cn1,2.51 µM (active),–
CN1CCCC1CCNC1C2CC3CC(C2)CC1C3 (centres undefined),–,-0.75% [at 2.29 µM]
CC(C)Oc1ccc(C(=O)Nc2ccc(NC(=O)c3ccco3)c(Cl)c2)cc1,–,-24.4%
CNc1ncncc1-c1ccc(C(=O)N(C)C)cc1,5.01 µM (active),–
O=C1Nc2ccccc2C1=Nc1cccc2ncccc12,–,-14.3% [at 11.4 µM]
CCCCN1C(=O)C(NC(=O)C2CC2)(C(F)(F)F)C2=C1CC(C)(C)CC2=O (centres undefined),–,5.27% [at 2.29 µM]
CC(=O)Nc1ccc(-c2cc(C(=O)O)c3cc4ccccc4cc3n2)cc1,–,-8.77% [at 11.4 µM]
COc1ccc(C(=O)Nc2ccc(OCC(F)(F)C(F)F)c(C(F)(F)F)c2)cc1OC,–,-15.7%
CS(=O)(=O)N1CCN(c2c(Cl)cccc2[N+](=O)[O-])CC1,–,15.1%
CC/C(=N/Nc1ccccc1)c1cnnc(SC)n1,25.1 µM (active),–
COC(=O)C/C=C\[C@@H](C)[C@@H](/C=N\OCC[C@H]1C=C[C@H](OC(C)=O)[C@@H](COC(C)=O)O1)NS(=O)(=O)c1ccc(C)cc1,3.98 µM (active),–
[N-]=[N+]=NC[C@@H]1O[C@@H](n2cnc3c(N)ncnc32)[C@@H]2O[C@@H]21,–,-11.8% [at 11.4 µM]
